# Assay outcomes (PubChem)
# N370S GC mod = inhibits or activates N370S mutant glucocerebrosidase. P04062. 330,000 tested, 0.092% active. Potency, µM (doses to about 59.4 µM), without a hit: at the top dose activity change, negative = inhibition, usual class: inhibitors. N370S GC spleen homogenate, 4MU-glucoside fluorescence. AID 2101;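 note: potency is the fitted concentration of half-maximal effect; 0% = full enzyme activity and -100% = no enzyme basal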
# Integrin act MD = integrin-mediated muscular dystrophy alleviation activation | alpha7betagal myoblasts, beta-gal FDG fluorescence, 48 h | Potency, µM (series often up to 38.3 µM), inactives show at the highest dose activation, most hits filed as activators | 350,000 tested, 0.064% active | AID 624291;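 note: potency is the fitted concentration of half-maximal effect; 100% = response of the positive control SU9516; nearly all actives have a fitted effect of over 60% in size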
#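 alpha7betagal+/- myoblasts (passage 13, 250/well) treated 48 h at 37C with compounds at 1:260 dilution of DMSO stock. Lysed, then beta-galactosidase activity read as FDG fluorescence (ex 480/em 540) after 30 min, with pre-read for autofluorescence.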
# BRCA1 expr act = BRCA1 expression activation | MCF7-BRCA1-FFLuc reporter, luminescence, 48 h; response scale: scaled: vehicle 0%, 10 µM genistein 100% | Potency, µM (series often up to 46.1 µM), for inactives: top-dose activation, actives largely listed as activators | 380,000 tested, 1.1% active; note: potency is the fitted concentration of half-maximal effect; nearly all actives have a fitted effect of over 80% in size
#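 MCF7-BRCA1-FFLuc cells, 2000/well in phenol-red-free MEM, attached 2 h then treated 48 h at 37 C. Luciferase luminescence read 15 min after reagent; normalized to genistein maximum activation (10microM) and DMSO, concentration-response fitted.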
# Nrf2 activator = Nrf2 pathway activation; AREc32 ARE-luciferase reporter (MCF7-derived line), luminescence, 24 h; Potency, µM (top dose mostly 46.1 µM), inactives show at the top dose activation, hits mostly activators; 410,000 tested, 0.31% active; AID 624171; note: potency is the fitted concentration of half-maximal effect; % of control where 0% means no effect; nearly all actives have a fitted effect of over 65% in size
#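 Each well held 1000 AREc32 cells, which were incubated with compound for 24 hr at 37 deg C after overnight attachment, and ARE reporter activity was quantified by firefly luciferase luminescence.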
# IL-2 act = activators of IL-2; IL-2 activation reporter assay, cell-based qHTS; stimulated with anti-CD3/CD4/CD28 beads; in transgenic mouse T cells; activation, % (series mostly up to about 46 µM); AID 652025; 360,000 tested, 0.065% active; in the data active = activation above about 50%; inconclusive = mostly about 30% to 49%; note: 0% is about no effect
#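 EGFP and DsRed fluorescence is measured by plate cytometry in unstimulated transgenic mouse T cells exposed to compound for 60 minutes, then stimulated 18 hours at 37 degrees C with anti-CD3/anti-CD4 beads plus anti-CD28.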
# Chronic BCR inh = chronic active BCR signaling inhibition; Potency, µM (highest dose often 46.1 µM), for the others: at the highest dose activity change, negative = inhibition, most hits filed as inhibitors; 340,000 tested, 0.05% active; ABC-DLBCL IkBa-CBG/CBR reporter, luminescence ratio, 4 h; active = well fitted inhibition curve with a large enough effect in the signal ratio, with a control signal flat, not every such curve was filed as active; inconclusive = small, poorly fitted or top-dose-only effect, or effect the other way, or a change in a side signal; the % refers to the signal ratio;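 note: potency is the fitted concentration of half-maximal effect; plate controls were basal doxycycline-induced cells for no effect and cells given 10 µM MG132 for full effect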
#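 Cell line TMD8 (human ABC DLBCL), stably expressing tet-inducible CBG68-IkBa fusion and CBR; IMDM/0.5% FBS; cpd up to 46 uM; dox induction, 4 h, 37C/5% CO2; dual luminescence; green/red ratio; MG132 control.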
# * marks the source's active call; other numbers are inactive results; ? = inconclusive; · = no result shown; [ ] = another dose, or the depositor's remark. Rows were chosen to be rich in hits. Some 1.4% of all compounds tested hit in one or more screens of this group. Unless noted, calls come from the whole dose curve; as a rule, active = well fitted curve in the direction sought with a large enough effect; inconclusive = small, poorly fitted or top-dose-only effect, or another doubt; inactive = no such curve, though single readings can be large; an effect the other way counts as inactive or inconclusive.
SMILES,N370S GC mod,Integrin act MD,BRCA1 expr act,Nrf2 activator,IL-2 act,Chronic BCR inh
CC(Oc1ccc(Cl)cc1Cl)c1nc(-c2ccccn2)no1 (centres undefined),26%,-21%,11µM*,1%,-1,-3%
CCn1ncc(/C=C/C(=O)c2ccccc2)c1C,27%,15%,11µM*,?,-2,?
c1ccc(CSc2nnc(-c3cccnc3)o2)cc1,6%,10%,7.9µM*,5%,-1,2%
CCCc1nnc(NC(=O)Nc2ccccc2OC)s1,-1%,-13%,22µM*,5%,-3,9%
Cc1cc2c(cc1S(=O)(=O)Nc1ccc(C(C)C)cc1)OCCN2C,6%,·,·,7%,·,25%
Nc1nc2ccccc2cc1-c1cccs1,1%,-3%,3.2µM*,4%,0,0%
COc1ccc(-n2c(=O)/c(=C\c3cccs3)s/c2=C(/C#N)C(=O)NCCN2CCOCC2)cc1,2%,11%,0%,0%,137*,-7%
CCOC(=O)N/N=C/C(Cl)=C/c1ccccc1,-5%,2%,?,3%,0,-2%
CCN(C(=O)Cn1nnc2sc(-c3ccccc3)cc2c1=O)c1cccc(C)c1,·,·,·,4.5µM*,·,·
C=CCNC(=O)CCc1nnc(C2(c3ccc(Cl)cc3)CCC2)o1,20%,?,13µM*,10%,0,1%
CCn1c(COc2ccccc2)nc2ccccc21,4%,24%,102%,4%,1,16%
CC(=O)N(c1nnc(-c2ccc(C)cc2)s1)C1CCCC1,8%,30%,11µM*,-1%[9.22 µM],-3,?
CCOCCCn1c(=N)c(S(=O)(=O)c2ccc(C)cc2)cc2c(=O)n3cccc(C)c3nc21,·,·,3%,-1%,·,·
CCN(CC)C1=CC2=CC(=C(C#N)C#N)CCC2CC1 (centres undefined),18%,-234%,-21%,2%,102*,5%
CC1CCCCN1C(=O)COC(=O)c1cc(Cl)c2c(c1)OCO2 (centres undefined),0%,5%,11µM*,0%,-4,?
CC(=O)c1cccc(NC(=O)Nc2ccc3c(c2)CCC3)c1,-3%,11%,7.1µM*,0%,-4,?
CN(C)c1ncnc2c1ncn2-c1ccccc1,·,4%,11µM*,4%,-3,·
CCn1c(COc2ccc(OC)cc2)nc2ccccc21,6%,-10%,11µM*,1%,3,?
COc1ccccc1NC(C)C(=O)c1c[nH]c2ccccc12 (centres undefined),·,·,13µM*,·,·,·
C=CCn1c(C)c(/C=C/c2cc[n+](C)cc2)c2ccccc21,-29%,-77%,-49%,8%,122*,2%
CSc1nnc(-c2ccccc2)c(-c2ccccc2)n1,14%,?,-15%,0%,-4,16%
O=C(Oc1ccc(-c2ccccc2)cc1)N1CCCCC1,2%,14%,7.1µM*,0%,0,·
Cc1ccc(CSC2=NC(C)(C)Nc3ccccc32)c(C)c1,·,·,·,3%,·,·
CCCCCCNc1ccc(/C=C/c2ccnc3ccccc23)cc1,·,·,-24%,·,·,·
O=C(NCCc1ccc(Cl)cc1)c1cnc2n(c1=O)CCS2,?,3%,?,4%,2,1%
SMILES,N370S GC mod,Integrin act MD,BRCA1 expr act,Nrf2 activator,IL-2 act,Chronic BCR inh
Cc1ccc(S(=O)(=O)CC(=O)c2ccccc2)cc1,10%,-13%,26%,-1%,-4,?
CC(C)(C)C(=O)NC(=S)NNC(=O)c1ccc(-c2ccccc2)cc1,1%,-49%,-79%,-2%,1,?
CCc1ccc(OCc2nnc(-c3ccccc3Br)o2)cc1,·,-30%,15%,4%,0,8%
COc1cc(NC(=S)Nc2cccc(Cl)c2Cl)c(OC)cc1Cl,-16%,-14%,-2%,0%,-1,-5%
CC(C)(C)c1csc(NC(=O)c2ccc(Br)o2)n1,?,11%,10µM*,6%,-3,?
CCOc1ccc(NC(=O)/C(C#N)=C\c2ccc(N3CCCC3)c(C)c2)cc1,·,-8%,-38%,0%,174*,·
CN(CCc1ccccc1)C(=O)c1cc(COc2ccc(F)cc2Cl)on1,1%,5%,13µM*,0%,-2,1%
Cc1nc(NC(=O)CCl)sc1C(=O)N(C)C,-9%,-33%,-37%,13µM*,-2,?
O=c1[nH]c(SCc2ccccc2)ncc1S(=O)(=O)c1ccccc1,·,·,0%,·,·,·
NC(=O)C(OC(=O)CNC(=O)C1CCCCC1)c1ccccc1 (centres undefined),·,·,-1%,·,·,·
CC1CCN(C(=O)COC(=O)c2ccc3c(c2)OCO3)CC1,-5%,6%,2.5µM*,0%,1,2%
Cc1ccc(C)c(-c2nnc(NC(=O)C3=COCCO3)o2)c1,-4%,-22%,15%,3%,4,-29%
O=C(C1COc2ccccc2O1)N1CCCC1 (centres undefined),0%,0%,7%,-1%,-3,17%
COc1ccc2nc(NC(=O)c3ccc([N+](=O)[O-])o3)sc2c1,0%,-56%,-87%,?,-1,?
COc1cc2c(cc1OC)-c1cc(Nc3ccc(F)cc3)nc(=O)n1CC2,-6%,-18%,-10%,0%,-2,?
Cc1ccc(NC(=O)CCS(=O)(=O)c2ccc3c(c2)NC(=O)C(C)S3)cc1Cl (centres undefined),7.9µM*,22%,-15%,-1%,-1,9%
CC(C)OC1=CC(=O)OC(c2cccc(Cl)c2)C1 (centres undefined),·,·,·,·,0,·
CCC1CN(C(=O)Nc2ccccc2C(F)(F)F)c2ccccc2S1 (centres undefined),·,·,·,0%,·,·
O=C(COc1ccccc1C(=O)Nc1cccnc1)Nc1ccc(Br)cc1,·,·,-17%,·,·,·
CCCN1CNc2c(c(=O)[nH]c(=S)n2CCc2cccc(C)c2C)C1,·,·,-18%,·,·,·
Cc1ccc(OCC(=O)N2CCN(S(=O)(=O)c3ccc4c(c3)OCCO4)CC2)c(C)c1,·,2µM*,-2%,6%,0,-5%
O=C(NCCOc1ccccc1Cl)c1cc(F)c(F)cc1Cl,-20%,12%,7.1µM*,2%,0,?
